# Assay results reported in PubChem BioAssay.
# System: not listed separately
# Assay: small molecules captured by biotinylated probe aFGF10 – biochemical, small-molecule microarray, fluorescence 635/667, stem cell growth factor project, primary screen (AID 1071);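 further: score merges 667 nm spot intensity and signal to noise from triplicate slides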
# Conditions: higher = more signal
row,Structure (SMILES),composite z-score
1,CC=CC1=C(CO)[C@H](O)[C@H]2O[C@H]2[C@H]1O,0.166
2,COc1ccc(COC(=O)NN=C2C[C@@H](O)[C@@H](O)[C@@H]3[C@@H]4C(=O)N(Cc5ccc6c(c5)OCO6)C(=O)[C@@H]4CC[C@@H]23)cc1,-0.0669
3,CN1C(=O)C2C=CC(C(O)c3ccc(I)cc3)N(NC(=O)OC(C)(C)C)C2C1=O (stereo unspecified),0.652
4,COc1ccc(COC(=O)NN=C2C[C@@H](O)[C@@H](O)[C@@H]3[C@@H]4C(=O)N(c5ccc(F)cc5F)C(=O)[C@@H]4CC[C@@H]23)cc1,-0.299
5,CCOC(=O)[C@H](CC(C)C)NC(=O)CCC1CC(OC(=O)NCCc2ccc(F)cc2)CC2(CCCC(COC(=O)NCc3ccccc3)O2)O1 (stereo partly specified),1.02

# Target: Neurogenic locus notch homolog protein 2 (Homo sapiens) (UniProt Q04721)
# Assay: small molecules binding Notch2 protein – biochemical, small-molecule microarray, 635 nm fluorescence, stem cell growth factors, primary screen (AID 1073)
# Conditions: higher = more signal
# Sequence of Neurogenic locus notch homolog protein 2 (Homo sapiens) (Q04721 whole entry, looked up): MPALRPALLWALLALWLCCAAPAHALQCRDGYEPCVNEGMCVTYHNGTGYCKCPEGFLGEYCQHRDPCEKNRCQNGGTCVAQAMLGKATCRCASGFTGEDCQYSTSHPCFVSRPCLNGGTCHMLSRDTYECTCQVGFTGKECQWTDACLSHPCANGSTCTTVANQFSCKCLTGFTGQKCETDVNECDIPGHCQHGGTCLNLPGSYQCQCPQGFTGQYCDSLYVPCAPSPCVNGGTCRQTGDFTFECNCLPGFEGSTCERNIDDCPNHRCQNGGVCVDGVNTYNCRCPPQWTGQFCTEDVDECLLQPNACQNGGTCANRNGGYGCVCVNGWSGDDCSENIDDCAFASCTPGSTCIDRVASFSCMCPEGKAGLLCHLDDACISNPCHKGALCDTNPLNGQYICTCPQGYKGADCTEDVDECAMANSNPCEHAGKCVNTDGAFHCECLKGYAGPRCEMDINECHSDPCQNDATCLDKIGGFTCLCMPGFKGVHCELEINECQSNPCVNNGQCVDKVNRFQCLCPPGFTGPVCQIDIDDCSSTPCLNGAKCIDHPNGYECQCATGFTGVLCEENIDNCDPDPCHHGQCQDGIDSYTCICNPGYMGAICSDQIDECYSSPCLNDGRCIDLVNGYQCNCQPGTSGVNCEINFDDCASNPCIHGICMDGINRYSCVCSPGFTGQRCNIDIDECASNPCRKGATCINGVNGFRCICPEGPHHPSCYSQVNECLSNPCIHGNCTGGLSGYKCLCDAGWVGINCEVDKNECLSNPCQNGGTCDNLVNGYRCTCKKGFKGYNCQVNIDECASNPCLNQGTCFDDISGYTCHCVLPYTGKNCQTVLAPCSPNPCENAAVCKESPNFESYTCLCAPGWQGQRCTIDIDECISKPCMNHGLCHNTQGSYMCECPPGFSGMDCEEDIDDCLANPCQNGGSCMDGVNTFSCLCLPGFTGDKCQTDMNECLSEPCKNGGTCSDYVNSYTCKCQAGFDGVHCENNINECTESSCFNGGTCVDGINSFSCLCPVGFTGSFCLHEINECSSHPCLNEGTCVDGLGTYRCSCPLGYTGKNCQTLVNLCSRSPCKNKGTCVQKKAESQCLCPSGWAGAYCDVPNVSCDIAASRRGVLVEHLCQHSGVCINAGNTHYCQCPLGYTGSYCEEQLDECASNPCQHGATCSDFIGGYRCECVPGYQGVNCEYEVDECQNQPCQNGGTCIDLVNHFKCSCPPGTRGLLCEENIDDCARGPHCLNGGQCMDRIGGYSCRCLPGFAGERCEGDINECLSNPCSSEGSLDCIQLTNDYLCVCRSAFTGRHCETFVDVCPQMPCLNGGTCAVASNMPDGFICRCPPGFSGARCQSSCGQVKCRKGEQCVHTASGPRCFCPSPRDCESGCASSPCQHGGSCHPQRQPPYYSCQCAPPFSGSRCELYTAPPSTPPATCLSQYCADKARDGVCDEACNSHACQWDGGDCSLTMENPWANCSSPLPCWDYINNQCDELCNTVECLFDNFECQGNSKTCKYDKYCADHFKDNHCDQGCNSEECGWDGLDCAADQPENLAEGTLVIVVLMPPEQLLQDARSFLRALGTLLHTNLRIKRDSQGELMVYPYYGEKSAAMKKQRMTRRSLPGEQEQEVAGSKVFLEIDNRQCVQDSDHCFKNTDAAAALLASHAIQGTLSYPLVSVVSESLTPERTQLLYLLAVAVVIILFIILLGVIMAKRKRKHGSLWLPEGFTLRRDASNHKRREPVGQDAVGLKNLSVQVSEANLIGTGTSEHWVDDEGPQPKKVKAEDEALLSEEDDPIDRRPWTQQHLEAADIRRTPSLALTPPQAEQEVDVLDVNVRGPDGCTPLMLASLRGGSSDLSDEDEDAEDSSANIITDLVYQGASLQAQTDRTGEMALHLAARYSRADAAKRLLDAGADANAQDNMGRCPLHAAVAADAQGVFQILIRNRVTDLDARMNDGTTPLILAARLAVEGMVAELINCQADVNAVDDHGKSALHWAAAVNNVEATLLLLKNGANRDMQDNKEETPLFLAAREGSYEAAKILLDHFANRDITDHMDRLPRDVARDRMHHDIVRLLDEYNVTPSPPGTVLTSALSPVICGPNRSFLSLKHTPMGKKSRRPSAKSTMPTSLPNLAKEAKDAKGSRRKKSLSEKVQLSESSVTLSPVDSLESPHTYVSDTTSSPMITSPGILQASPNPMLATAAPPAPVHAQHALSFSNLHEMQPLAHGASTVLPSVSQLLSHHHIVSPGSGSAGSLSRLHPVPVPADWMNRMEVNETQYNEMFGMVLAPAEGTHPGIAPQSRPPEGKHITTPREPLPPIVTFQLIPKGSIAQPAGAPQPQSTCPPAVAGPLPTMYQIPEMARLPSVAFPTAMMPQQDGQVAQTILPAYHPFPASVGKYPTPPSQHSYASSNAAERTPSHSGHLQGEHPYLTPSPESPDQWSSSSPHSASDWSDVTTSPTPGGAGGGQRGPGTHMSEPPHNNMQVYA
row,Structure (SMILES),composite z-score
1,C[C@@H]1CCC2C(=O)N(Cc3ccccc3)C[C@@H](O)CN2[C@H]1c1ccc(Br)cc1 (stereo partly specified),-0.05
2,CCOC(=O)CCN1C(=O)[C@H]2[C@H]3[C@H](O)[C@H](O)CC(=O)[C@H]3CC[C@H]2C1=O,0.709
3,C#CCCCON=C1C[C@@H](O)[C@@H](O)[C@@H]2[C@@H]3C(=O)N(CCC(=O)OCC)C(=O)[C@@H]3CC[C@@H]12,-0.835
4,O=C1[C@H]2[C@H]3[C@H](O)[C@H](O)CC(=NOCc4ccccc4)[C@H]3CC[C@H]2C(=O)N1C[C@@H]1CCCO1,0.564
5,C#CCCCON=C1C[C@@H](O)[C@@H](O)[C@@H]2[C@@H]3C(=O)N([C@@H](C)c4ccccc4)C(=O)[C@@H]3CC[C@H]12,0.76
6,CCOC(=O)[C@H](Cc1ccccc1)NC(=O)CCC1CC(OC(=O)NCc2ccc3c(c2)OCO3)CC2(CCCC(COC(=O)NCc3cccc(C(F)(F)F)c3)O2)O1 (stereo partly specified),0.981
